From PubChem
Hits are enriched below; roughly 27% of the tested compounds scored in any of these assays.
sEH inhibitor: inhibitors of human soluble epoxide hydrolase; hit rate 0.34% among 91,000; P34913; recombinant human sEH enzymatic activity assay; AID 707; inhibition, % at 2 µM; in the data active means inhibition above about 80%
Target sequence (P34913 whole entry, looked up): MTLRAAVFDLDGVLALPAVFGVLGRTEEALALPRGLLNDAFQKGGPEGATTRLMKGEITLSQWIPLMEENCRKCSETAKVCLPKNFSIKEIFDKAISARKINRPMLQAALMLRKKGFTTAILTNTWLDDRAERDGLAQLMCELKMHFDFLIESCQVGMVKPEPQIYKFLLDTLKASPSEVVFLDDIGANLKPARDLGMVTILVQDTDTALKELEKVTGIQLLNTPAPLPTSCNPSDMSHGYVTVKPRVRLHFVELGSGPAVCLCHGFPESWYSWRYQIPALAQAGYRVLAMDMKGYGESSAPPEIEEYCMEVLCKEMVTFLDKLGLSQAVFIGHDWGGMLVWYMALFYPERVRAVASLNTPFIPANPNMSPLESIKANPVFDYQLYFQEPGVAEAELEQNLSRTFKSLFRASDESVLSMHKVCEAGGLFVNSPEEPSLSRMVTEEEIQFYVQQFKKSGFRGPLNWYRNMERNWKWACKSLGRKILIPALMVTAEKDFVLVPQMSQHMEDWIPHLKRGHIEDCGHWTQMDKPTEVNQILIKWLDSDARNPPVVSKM
CYP2C19 activ: activators of human cytochrome P450 2C19; P33261; recombinant CYP2C19, luciferin-H EGE luminescence; active compounds read high; 0 = fully inhibited enzyme, 1 = untreated enzyme; activation factor at 5 µM; 96,000 tested, under 10 active;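 active means activation factor of at least 2 at 5 µM in the primary screen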;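 further: 0 = wells with 2.5 mM tranylcypromine and 1 = vehicle-only wells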
CYP2C9 inh: human CYP2C9 inhibition. P11712. CYP2C9 Supersomes, luciferin-H conversion, luminescence. inhibition, % at 5 µM. hit rate 20% among 96,000. AID 777;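 active means blocking of liver enzyme CYP2C9 beyond about 50% at 5 µM, limit read from the data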
CYP2C19 inh: human CYP2C19 inhibition; P33261; CYP2C19 Supersomes, luciferin-H EGE luminescence, 30 min; inhibition, % at 5 µM; hit rate 21% among 96,000;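 active means CYP2C19 inhibition above a set limit at 5 µM in the primary screen, cut at about 50% in these data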;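 further: plate controls were negative control wells for no effect and 2.5 mM tranylcypromine positive control for full effect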
CYP2C9 act: increases human cytochrome P450 2C9 activity; activation factor at 5 µM; hit rate 1.4% among 96,000; recombinant CYP2C9, luciferin-H conversion, luminescence; active compounds read high; factor 1 = untreated enzyme, 0 = blocked; P11712;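 active means activation factor of 2 or more for CYP2C9 at a 5 µM dose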;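 further: 0 = sulfaphenazole-blocked wells and 1 = vehicle-only wells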
sEH activator: increases human soluble epoxide hydrolase activity; P34913; hit rate 0.04% among 91,000; activation, % at 2 µM; purified human sEH enzymatic activity, activator screen; in the data active means activation above about 37%
An asterisk follows results filed as active; / = no result given.

SMILES	sEH inhibitor	CYP2C19 activ	CYP2C9 inh	CYP2C19 inh	CYP2C9 act	sEH activator
COc1cccc(C2C(C(=O)OC(C)C)=C(C)Nc3ncnn32)c1 (stereo not given)	4	0.7	48	30	0.5	-2
CC1=CC(C)(C)N(C(=O)CSc2nnc(N)s2)c2c(C)cc(C)cc21	2	0.4	50*	60*	0.5	-2
Cc1ccc(Cn2nnc3c(=O)[nH]c(C(=O)NCc4ccco4)nc32)cc1	/	1	4	1	1	/
COc1ccc(CCCc2nnc(SCC(=O)N/N=C\c3ccc(O)c(OC)c3)o2)cc1C	9	0.6	31	42	0.7	-9
O=C(CCC1CCCC1)N1CCN(C2CCCC2)CC1	/	0.3	11	73*	0.9	/
OCCN1CCN(c2ncnc3c2sc2nc(N4CCOCC4)c4c(c23)CCC4)CC1	/	0.2	79*	84*	0.2	/
CCOC(=O)c1ccc(NC(=O)CSc2nc3c(c(=O)n2C)SC(C)C3)cc1 (stereo not given)	/	0.5	51*	46	0.5	/
Nc1cc(=O)[nH]c(SCCNS(=O)(=O)c2ccccc2)n1	5	1	-3	-2	1	-7
CCOC(=O)c1c(NC(=O)CSc2nnc(CNc3ccc(OC)cc3)n2C)sc(C)c1C	8	0.7	77*	32	0.2	-9
O=C(NCc1cccnc1)C1c2ccccc2C(=O)N1Cc1ccco1 (stereo not given)	-20	0.2	21	78*	0.8	15
CS(=O)(=O)c1ccc2nc(NC(=O)Oc3ccccc3)sc2c1	-3	0.9	70*	11	0.3	6
Cc1c(N=C2C(=O)Nc3ccccc32)c(=O)n(-c2ccccc2)n1C	-16	1	-11	-2	1.1	19
c1ccc(CSc2nnnn2-c2ccc3c(c2)OCCO3)nc1	-2	0.1	41	90*	0.6	1
COc1cccc(-c2nc(CS(=O)(=O)CC(=O)N3CCN(c4ccccn4)CC3)c(C)o2)c1	/	0.8	51*	21	0.5	/
CC(C)C(=O)Nc1ccc(Sc2ccc(F)cc2)cc1	19	0.6	24	38	0.8	-18
C#CCOC(=O)c1ccccc1C(=O)O	0	/	/	/	/	1
CC(C)C(NS(=O)(=O)c1cccc2nsnc12)C(=O)Nc1nc2ccc(Cl)cc2s1 (stereo not given)	/	0.8	-10	18	1.1	/
Cc1cccc(NC(=O)COc2ccc3oc4c(c3c2)CCCC4)n1	5	0.5	85*	51*	0.1	-6
C=CCNc1oc(Cc2cccc3ccccc23)nc1C#N	-6	0	65*	100*	0.4	10
Cc1ccc(C(=O)c2coc3c2C(=O)C(=O)c2ccccc2-3)cc1	21	0.5	72*	46	0.3	-21
C=CCOc1nc(N(C)C)nc(N(C)C)n1	7	1.1	-40	-6	1.4	-2
Cc1cc(C(=O)Nc2cccc(O)c2)co1	/	0.8	14	16	0.9	/
CCc1c(C)[nH]c2ccccc2c1=O	/	1.1	-372	-14	4.7*	/
CC(=N/O)/C(=N\O)c1ccc(C)o1	-36	0.9	-3	10	1	32
CCOCCn1c(SCc2c(F)cccc2Cl)nc2c1c(=O)[nH]c(=O)n2C	1	0.8	6	22	0.9	-4
SMILES	sEH inhibitor	CYP2C19 activ	CYP2C9 inh	CYP2C19 inh	CYP2C9 act	sEH activator
Cc1ccc(-n2c(N)c(C(=O)N3CCCCC3)sc2=S)cc1	-10	0.3	26	67*	0.7	10
CCCC(=NCC(=O)O)C1=C(O)C(C(=O)OC)C(C)(C)CC1=O (stereo not given)	-12	0.9	-1	6	1	10
COc1ccc(C(=O)c2ccc(N(C)C)cc2)c2ccccc12	-9	/	/	/	/	7
CC(NC(=O)C(CC(=O)OC(C)(C)C)NC(=O)OC(C)(C)C)C(N)=O (stereo not given)	7	1	8	4	0.9	-9
CN1CCN(C(c2cccnc2)c2ccc3cccnc3c2O)CC1 (stereo not given)	-8	0.8	8	25	0.9	5
Cc1nn(C(C)c2nc(-c3ccccc3)no2)c(C)c1[N+](=O)[O-] (stereo not given)	-5	0.6	39	37	0.6	6
C=CCn1c(COc2ccccc2)nnc1SCC(=O)C(C)(C)C	-12	0.4	44	65*	0.6	10
CCN1CCN(C(C(=O)NC2CCCCC2)c2ccc(Cl)cc2)CC1 (stereo not given)	-4	0.6	-29	43	1.3	7
CC(C)Sc1nc2c(c(=O)n(C)c(=O)n2C)n1C	12	0.2	18	78*	0.8	-13
Cc1ccccc1-n1nnnc1SC1CCOC1=O (stereo not given)	/	0.4	-120	59*	2.2*	/
Cc1nccc2[nH]c(=O)c(C(=O)NCCCN(C)C3CCCCC3)cc12	/	1	-2	1	1	/
O=S(=O)(N1CCCCC1)n1nnc2ccccc21	-3	0.2	-16	82*	1.2	1
O=C(Nc1ccccc1C(=O)N1CCN(c2ccccc2)CC1)c1ccco1	10	0.4	57*	62*	0.4	-5
COC(=O)C(C)n1cnc2c(nnn2-c2ccc(OC)cc2)c1=O (stereo not given)	-9	1	11	1	0.9	6
Cc1c(C(=O)OC(C)C)sc(NC(=O)C2CCCO2)c1C(=O)OC(C)C (stereo not given)	-4	0.3	76*	69*	0.2	7
CCCCOCCCn1c(-c2ccco2)nc2nc3ccccc3nc21	-17	0.5	52*	50	0.5	16
CCOc1ccc(OCCSc2nnnn2C2CCCCC2)cc1	-2	0.4	88*	57*	0.1	0
N#CC1=C(N)N(c2ccccc2)C(c2ccccc2)C1(C#N)C#N (stereo not given)	2	0.7	55*	29	0.4	1
COc1cccc(OC)c1C(=O)N1CCN(S(=O)(=O)c2ccccc2)CC1	-2	0.5	74*	53*	0.3	3
CCCCCCC/C(C)=N/NC(=O)CC(=O)NCCc1ccccc1	10	0.8	65*	23	0.4	-11
COc1cccc(Nc2nnc(SCc3cc([N+](=O)[O-])cc4c3OCOC4)s2)c1	8	0.2	12	82*	0.9	-5
CCCC(C)C(=O)Nc1nc(C)c(-c2csc(Nc3cc(OC)ccc3OC)n2)s1 (stereo not given)	19	0.8	53*	22	0.5	-19
Cn1c(SCC(=O)OC2CCCCC2)nnc1-c1ccco1	7	/	/	/	/	-7
CCOc1ccc2[nH]c(=O)c(CN(Cc3cccnc3)C(=O)Nc3ccccc3OC)cc2c1	-3	0.5	22	54*	0.8	3
